The text below walks through data of PubChem BioAssay AID1117361 (Southern Research Institute, 2015).

In all, about 3,600 compounds went through this assay and about 900 (25%) were called active. Only a sample is shown. Entries with a potency or affinity are not part of this list. Values without a mark were called inactive. The rule behind the calls is not given here.

Usually inhibition stands for how much of the control response was suppressed.

This assay has as its target Protein Tat (Human immunodeficiency virus type 1 group M subtype B (isolate HXB2)) (UniProt P04608). In words: HIV-1 Tat–TAR interaction blockers – biochemical, fluorescence polarization, FAM-labeled TAR RNA, counter-screen for Vif-APOBEC3G degradation inhibitor project, dose response (AID 1117361). Conditions: Tat-TAR RNA binding; series mostly up to 100 µM; inhibition: at the top concentration.
As for `Cc1cccc(C)c1N1C(=O)C2ON(c3ccccc3)C(c3ccncc3)C2C1=O` (stereo not given), the “inhibition” value is 9.46%. Still for that read-out and setting: then `O=C(Nc1cnn(Cc2c(Cl)cccc2Cl)c1)c1ccc([N+](=O)[O-])cc1`, with 4.73%. On the same count and under the same terms, to `Cc1nn(CC(=O)NCc2ccccc2Cl)c(C)c1[N+](=O)[O-]` belongs 8.11%. Regarding `Cc1sc2ncnc(OCC(=O)N3CCN(S(=O)(=O)c4ccc(Cl)cc4)CC3)c2c1C`, the compound was classed as inactive. Regarding `CC(C)c1nc2sc3c(NCc4ccco4)ncnc3c2c2c1COC(C)(C)C2`, the “inhibition” value was 3.41%. For `CCC(=O)Nc1cc2c(cc1C(=O)CC)OCCO2`, the result was inactive.

Regarding `CCCC(=O)NC1=C(Cl)C(=O)c2ccccc2C1=O`, the outcome was inactive.

In the case of `Cc1ccc(S(=O)(=O)Nc2ccc3nc(C)sc3c2)cc1`, the “inhibition” value is 0.68%. As for `CCOc1ccc(S(=O)(=O)Nc2ccc(S(=O)(=O)N3CCCCC3)cc2)cc1`, the result was inactive.

Consider `CC(=O)N1CCN(c2ccc(NCc3ccc4c(c3)OCO4)cc2)CC1`, for which the “inhibition” value is 28.6%. For the compound `CCN1CCN(c2ccc(NC(=O)Cc3ccccc3)cc2)CC1`, the outcome was inactive. Turning to `COc1ccc(N2CCN(C(=O)COc3ccccc3)CC2)cc1`, the “inhibition” value is 2.05%. On the same count and under the same terms, then `Cc1snc(S(=O)(=O)Cc2ccccc2Cl)c1C#N`, with 1.35%.

With `COc1ccc(/C=C/CN2CCN(Cc3ccccc3)C(CCO)C2)cc1` (stereo not given), the call was inactive. Still for that read-out and setting: to `CSc1ccccc1NC(=O)c1noc2c1CCC2` belongs “inactive”. In the case of `CCCCS(=O)(=O)N1CCCC(C(=O)N2CCOCC2)C1` (stereo not given), the “inhibition” value was 12.4%. In the case of `COc1ccc(C2CC(O)(c3ccccc3)Oc3c(C)ccc(C)c32)cc1` (stereo not given), the call was inactive.

As for `Cn1c2ccccc2c2ccc3c(c21)C(=O)C=CC3=O`, the “inhibition” value was 4.34%. Same read-out and setting: to `Cc1ccc(CN(C(=O)Cn2nnc3ccccc32)C(C(=O)NCc2ccco2)c2cccs2)cc1` (stereo not given) belongs 8.78%. As for `CCOc1cc(C(C(=O)NCC2CCCO2)N(C(=O)Cn2nnc3ccccc32)c2cccc(OC)c2)ccc1O` (stereo not given), the outcome was inactive.

As for `CCCCn1c(SCC(=O)Nc2ccc3c(c2)OCCO3)nnc1C(CC)N(C)C` (stereo not given), the call was inactive. As for `C/C(=N\Nc1ccc2nncn2n1)c1ccc(Br)s1`, the “inhibition” value is 1.65%.

Turning to `COc1cc(Cc2cnc(N)nc2N)cc(OC)c1OC`, the outcome was inactive. Consider `O=C1C(C=NC2CC2)=C(O)c2ccccc21`, for which the “inhibition” value was 6.76%. On the same count and under the same terms, to `COc1ccc(Cl)cc1N(CC(=O)Nc1ccc2c(c1)OCCO2)S(C)(=O)=O` belongs 5.41%; to `O=C(CN1CCN(CC(=O)Nc2ccc3c(c2)OCO3)CC1)Nc1ccc(F)cc1`, 2.73%. For `CCn1c(=O)c2cc(C(=O)N(C)c3ccccc3F)sc2c2ccccc21`, the call was inactive. `CCOC(=O)N1CCC(NC(=O)C2CCN(c3nc(-c4ccc(OC)cc4)no3)CC2)CC1`: the “inhibition” value was 4.77%. Same read-out and setting: to `O=C(OCC(=O)N1CCN(C(=O)c2ccco2)CC1)c1cc(-c2ccco2)nc2ccccc12` belongs 27.7%. The same measure, in the same setting: to `Cc1oc(-c2ccccc2)nc1C(=O)OCC(=O)NCc1ccc(F)cc1` belongs 27.1%. For the compound `CC(C)Oc1ccc(C(=O)N(Cc2ccco2)C2CCS(=O)(=O)C2)cc1` (stereo not given), the “inhibition” value is 2.34%. On to `CS(=O)(=O)N(CC(=O)NCc1ccc2c(c1)OCO2)Cc1ccccc1`, for which the compound was classed as inactive. On the same count and under the same terms, then `O=C(CCCc1c[nH]c2ccccc12)NCc1ccc2c(c1)OCO2`, with “inactive”. Consider `Cc1cc(C(=O)OC2CCOC2=O)c2ccccc2n1` (stereo not given), for which the “inhibition” value was 4.05%. Still for that read-out and setting: to `CCOC(=O)C1CCCN(C(=O)c2c(-c3ccccc3Cl)noc2C)C1` (stereo not given) belongs 5.41%. On the same count and under the same terms, to `CCOC(=O)C1CCCN(Cc2ccc(O)c(OC)c2)C1` (stereo not given) belongs 3.38%.

On to `O=C(CSc1nnc2n(C3CCCCC3)c(=O)c3ccccc3n12)OC1CCCCC1`, for which the compound was classed as inactive. In the case of `Cc1cc(Cl)c(S(=O)(=O)NCc2cccnc2)cc1OCC(=O)NC1CCCCC1`, the compound was classed as inactive. The same measure, in the same setting: to `O=S(=O)(c1cccs1)n1nnc2ccccc21` belongs “inactive”. `COc1cc(-c2nnc(SCc3cc(=O)oc4cc(O)c(O)cc34)o2)cc(OC)c1OC`: the “inhibition” value is 1.67%. As to `C=C(c1ccc(OCCO)cc1)c1ccc(OCCO)cc1`, the “inhibition” value was 12.8%. In the case of `CC(=O)N1CCN(c2ccc(NC(=O)COc3ccc(Cl)cc3Cl)cc2)CC1`, the “inhibition” value was 8.87%. `Cc1nc2ccc(NS(=O)(=O)c3ccc(F)cc3F)cc2s1`: the result was inactive. Turning to `CC1(C)C/C(=C(/C#N)C(N)=O)CCO1`, the “inhibition” value is 8.11%. The same measure, in the same setting: then `COc1cc2c(cc1OC)C(C(=O)O)C(c1cc(Br)c(O)c(OC)c1)N(C)C2=O` (stereo not given), with 0.68%; and `Cc1sc2ncnc(OCC(=O)NCC3CCCO3)c2c1C` (stereo not given), with 10.1%. Turning to `CN(Cc1ccccc1)C(=O)C1CCCN1S(=O)(=O)c1ccc2c(c1)n(C)c(=O)c(=O)n2C` (stereo not given), the compound was classed as inactive. On the same count and under the same terms, then `O=C(NCCSCc1ccccc1)c1ccc(C2SCC(=O)N2Cc2ccccc2)cc1` (stereo not given), with “inactive”; and `CCCn1nc(Oc2nc(SC)nc(N(C)C)n2)ccc1=O`, with “inactive”.

For the compound `COc1ccc2nc(-c3ccccc3)cc(C(=O)OCC(=O)N3CC(C)OC(C)C3)c2c1` (stereo not given), the outcome was inactive.

Consider `O=C(Nn1cnnc1)c1cc(-c2cccc(Br)c2)nc2ccccc12`, for which the outcome was inactive. `CC(C)OP(=O)(OC(C)C)C(O)c1ccc(N(C)C)cc1` (stereo not given): the “inhibition” value is 7.42%. As for `Cc1oc(/N=C/c2cccc3ccccc23)c(C#N)c1C`, the “inhibition” value is 3.67%. Regarding `O=C1C=C(c2c(O)ccc3ccccc23)c2ccccc2C1=O`, the “inhibition” value was 3.01%.

Turning to `COc1ccc(CCN2CC(C(=O)NCC(c3ccccc3)N(C)C)CC2=O)cc1OC` (stereo not given), the outcome was inactive. For `COc1cc2c(cc1OC)C(C)N(C(=O)c1cc3n(n1)C(C(F)(F)F)CC(c1ccco1)N3)CC2` (stereo not given), the “inhibition” value is 14.9%. On to `Cc1[nH]c(=O)[nH]c(=O)c1S(=O)(=O)N1CCCC(C(=O)NCCc2ccccc2)C1` (stereo not given), for which the call was inactive. As to `CCC(C)[C@H](NC(=O)N1CCCC1)C(=O)O` (stereo not given in full), the “inhibition” value was 3.38%.

Turning to `CCOC(=O)c1[nH]nc(-c2c(O)cc(C)cc2O)c1-c1csc(C)n1`, the “inhibition” value is 4.95%. On the same count and under the same terms, then `CC(=O)N1CCc2cc(S(=O)(=O)NC(C(=O)NC3CCCc4ccccc43)C(C)C)ccc21` (stereo not given), with 6.14%; and `Cc1nc2ccc(S(=O)(=O)NC(C(=O)N3CCC(C)CC3)C(C)C)cc2s1` (stereo not given), with 0.68%.

Regarding `COC(=O)C1CCCN1S(=O)(=O)c1ccc2ccccc2c1` (stereo not given), the call was inactive. Still for that read-out and setting: to `Cc1ccc(Nc2nc3ccccc3nc2-n2nc(C)cc2C)cc1` belongs “inactive”. The same measure, in the same setting: to `Cc1c(Cl)cccc1NC(=O)CSc1nnc(C)n1-c1ccccc1` belongs “inactive”; to `COCCn1c(SCC(=O)Nc2cccc(C)n2)nnc1-c1ccco1`, “inactive”. On to `CC(C)Cn1c(SCC(=O)Nc2cccnc2Cl)nnc1-c1ccco1`, for which the “inhibition” value was 1%. The same measure, in the same setting: then `Cc1nc(SCC(=O)Nc2ccnc3ccccc23)n[nH]1`, with 11.6%; and `Cc1cc(SCC(=O)Nc2ccccc2C)nc(C)n1`, with 8.78%; and `Cc1cccc(NC(=O)CSc2nnc(-c3ccccc3C)o2)c1`, with 4.77%.

For `CCC1(C)Cc2c(sc(NC(=O)CCC(=O)O)c2C#N)CO1` (stereo not given), the “inhibition” value is 4.09%. As for `CCCSc1nc2c(cnn2-c2ccc(C)cc2)c(=O)[nH]1`, the result was inactive. For the compound `CCCCc1cc(C(=O)Cc2ccccn2)c(O)cc1O`, the “inhibition” value is 8.35%. Take `CC(C)NC(=O)c1ccc(COCC(F)(F)C(F)F)cc1`: the call was inactive. For `CN(C)CCOCCSc1ccc(Cl)cc1`, the result was inactive. With `CC(C)(NO)/C(=N\O)c1ccccc1`, the “inhibition” value is 6.14%. On to `Cc1cc(Nc2ccc(Br)cc2)n2nc(C)nc2n1`, for which the outcome was inactive. Still for that read-out and setting: then `CCc1cc2c(N3CCCCC3)ncnc2s1`, with “inactive”; and `CCOc1ccc(Nc2nc(Cc3nnc(SCC(=O)NCC4CCCO4)n3C)cs2)cc1` (stereo not given), with “inactive”. In the case of `CCOC(=O)c1c(C)[nH]c(C(=O)OCC(=O)N2c3ccccc3CC2C)c1C` (stereo not given), the “inhibition” value is 7.5%.

With `S=C(Nc1cccc(Cl)c1)NC1CCCCC1`, the “inhibition” value is 3.41%.

On to `Cn1nnc(NC(=O)c2cccc(F)c2)n1`, for which the “inhibition” value was 5.46%.

Turning to `CC(=O)N1CCc2cc(S(=O)(=O)NCCC(=O)Nc3cccc(C)c3C)ccc21`, the “inhibition” value was 10.9%.

Take `CC1CCc2[nH]c3ccc(C(=O)N(C)CC(=O)Nc4ccc(F)cc4)cc3c2C1` (stereo not given): the compound was classed as inactive. Turning to `CC(=O)c1cccc(NC(=O)c2cnn3ccccc23)c1`, the “inhibition” value was 4.77%.

With `CC(=O)Nc1ccc(NC(=O)CN(c2cccc(C(C)=O)c2)S(C)(=O)=O)cc1`, the compound was classed as inactive. Same read-out and setting: then `O=C(NNC(=O)c1ccccc1F)c1cccc(-n2cccc2)c1`, with “inactive”; and `CCN(CC)C(=O)NCc1c(C)cc(C)cc1C`, with “inactive”; and `Cc1ccc(-n2[nH]c(=O)c3cccnc32)cc1`, with “inactive”. In the case of `O=C(Nc1ccc(Cl)c(-c2nc3ccccc3[nH]2)c1)c1cccnc1`, the “inhibition” value was 3.41%. Same read-out and setting: then `CCCCCCN(C(=O)CCCCCN1C(=O)NC(c2ccc(C(C)(C)C)cc2)C(C(=O)OCc2ccccc2)=C1C)C(C(=O)NCCCC)c1ccc(OCC(=O)OC)c(C(=O)OC)c1` (stereo not given), with 0.82%; and `CCOC(CNC(=O)C(=O)Nc1cc2c3c(c1)CC(=O)N3CCC2)OCC`, with 0.33%. Same read-out and setting: then `CCOC(=O)C1CCN(S(=O)(=O)c2cccc(-c3cn4cccc(C)c4n3)c2)CC1`, with 2.7%.

Regarding `C/C(=N\n1c(C)nc2ccccc2c1=O)c1ccc(C)o1`, the call was inactive.

`COc1ccc(C(=O)CSc2n[nH]c(N)n2)cc1`: the “inhibition” value was 0.68%.

In the case of `CCOC(=O)c1sc(-c2ccccc2)cc1NC(=O)CSc1nnnn1C`, the call was inactive.

Regarding `Cc1cc(C(=O)N2CCN(C/C=C/c3ccccc3)CC2)cs1`, the “inhibition” value is 6.76%. On to `CC1=C(C(=O)N2CCCCC2)C2(CCC(C)CC2)OC1=O` (stereo not given), for which the “inhibition” value was 2.03%. Same read-out and setting: to `COc1ccc(OC)c(S(=O)(=O)Nc2cnc3ccccc3c2)c1` belongs 4.09%; to `COc1ccc(NS(=O)(=O)c2cccc(Cl)c2Cl)cc1S(=O)(=O)N1CCCCC1`, 4.77%. Same read-out and setting: then `COC(=O)CN1C(=O)C(O)=C(C(C)=O)C1c1ccc([N+](=O)[O-])cc1` (stereo not given), with 2.73%. Consider `CC1(c2ccccc2)NC(=O)N(CC(=O)Nc2cccc(C#N)c2)C1=O` (stereo not given), for which the “inhibition” value is 0.7% [at 50 µM]. `O=C(CCc1ccccc1)Nc1ccc2c(c1)OCCO2`: the outcome was inactive. The same measure, in the same setting: to `CS(=O)(=O)N1CCC(C(=O)Nc2ccccc2)CC1` belongs “inactive”; to `COc1ccccc1N(CC(=O)NC(C)C)S(=O)(=O)c1cccs1`, “inactive”.

For `O=C(CN1CCCCC1)Nc1nnc(-c2ccccc2)s1`, the “inhibition” value was 0.68%. Still for that read-out and setting: to `CC(C)c1nnc(NC(=O)CCC(=O)NCc2ccco2)s1` belongs 0.68%; to `O=C(Nc1cc(Cl)ccn1)C1CCN(S(=O)(=O)c2cccs2)CC1`, 8.78%; to `O=C(Nc1ccncc1)C1CCN(S(=O)(=O)c2c(Cl)cccc2Cl)CC1`, 6.35%.

For `CC(=O)C1=C(N2CCCCC2)CCC1=O`, the “inhibition” value is 4.73%.

With `Cc1ccc(CNC(=O)CN(c2cccc([N+](=O)[O-])c2)S(C)(=O)=O)cc1`, the call was inactive.
